Assay in all cases: NCI-60 one-dose screen, 48 h (100 = growth as untreated, 0 = no growth, -100 = all killed)
One experiment concerns SK-MEL-2 melanoma. The settings on record: 10 µM unless noted.
The next experiment deals with EKVX NSCLC. The settings on record: 10 µM unless noted.
A further experiment deals with SN12C renal. The settings on record: 10 µM unless noted.
In a further experiment the test system is TK-10 renal. The conditions noted are these: 10 µM unless noted.
A further experiment concerns ACHN renal. The settings on record: 10 µM unless noted.
A further experiment relates to CAKI-1 renal. The settings on record: 10 µM unless noted.
A further experiment relates to A498 renal. The settings on record: 10 µM.
In another experiment the test system is HL-60(TB) leukemia. The settings on record: 10 µM unless noted.
Another experiment concerns CCRF-CEM leukemia. The settings on record: 10 µM unless noted.
The next experiment concerns MOLT-4 leukemia. The settings on record: 10 µM unless noted.
The test system of the next experiment is SR leukemia. The conditions noted are these: 10 µM unless noted.
For a further experiment, the system named is RPMI-8226 leukemia. The conditions noted are these: 10 µM unless noted.
Another experiment deals with OVCAR-8 ovarian. The settings on record: 10 µM unless noted.
For a further experiment, the system named is OVCAR-5 ovarian. The conditions noted are these: 10 µM unless noted.
For the next experiment, the system named is OVCAR-4 ovarian. The conditions noted are these: 10 µM unless noted.
In a further experiment the test system is SK-OV-3 ovarian. The settings on record: 10 µM unless noted.
In another experiment the test system is IGROV1 ovarian. The settings on record: 10 µM unless noted.
For another experiment, the system named is OVCAR-3 ovarian. The settings on record: 10 µM unless noted.
The subject of a further experiment is HS 578T breast. The settings on record: 10 µM unless noted.
Another experiment has as its system UO-31 renal. The settings on record: 10 µM unless noted.

Compounds without any hit were thinned out: in the full panel of roughly 83,000, 20% have a hit.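 Interpretation: 100, growth as untreated; towards 0, rising growth inhibition; 0, no net growth; 0 to -100, cell death. Compounds scoring below 10 were considered active.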 Values without a mark were called inactive. Calls of active or inactive are those of the source.

Regarding `O=C(CC1(O)C(=O)N(Cc2ccccc2)c2ccc(F)cc21)c1ccc(C(=O)NCC2CCC3(CC2)OOC2(CCCCC2)OO3)cc1` (centres undefined), the growth in the experiment with SK-MEL-2 melanoma was -12.9% (active); in the experiment with EKVX NSCLC it was -68.5% (active); in the experiment with SN12C renal it was -59.5% (active); in the experiment on TK-10 renal, -93.6% (active); with ACHN renal, -80.7% (active); in the experiment with CAKI-1 renal, -87.1% (active). Moreover, the growth is -88.5% (active) in the experiment with A498 renal; -57.5% (active) in the experiment on HL-60(TB) leukemia; -36.9% (active) in the experiment with CCRF-CEM leukemia; -48.9% (active) in the experiment on MOLT-4 leukemia; -44.8% (active) in the experiment on SR leukemia; -29.7% (active) in the experiment with RPMI-8226 leukemia. Besides, the growth in the experiment on OVCAR-8 ovarian is -30.5% (active); in the experiment with OVCAR-5 ovarian it was 4.61% (active); in the experiment on OVCAR-4 ovarian, -32.4% (active); in the experiment on SK-OV-3 ovarian it was 41.1%; in the experiment on IGROV1 ovarian it was -38.1% (active); with OVCAR-3 ovarian it was -76.9% (active). For the same compound, the growth in the experiment on HS 578T breast is -9.82% (active).

Take `COc1ccc2c(c1)c(-c1nc(-c3c[nH]c4ncccc34)cs1)cn2CCCCN1CCCCC1`: the growth in the experiment on SK-MEL-2 melanoma was -53.2% (active); in the experiment on EKVX NSCLC, 49.4%; in the experiment with SN12C renal, -75.2% (active); in the experiment with UO-31 renal it was -87.6% (active); with TK-10 renal it was -16.6% (active); in the experiment with ACHN renal it was -92.2% (active). Further, the growth with HL-60(TB) leukemia is -69.8% (active); in the experiment with CCRF-CEM leukemia, -38.7% (active); in the experiment with MOLT-4 leukemia it was -60.3% (active); in the experiment on SR leukemia it was -57.6% (active); in the experiment on RPMI-8226 leukemia it was -43.6% (active); in the experiment with OVCAR-8 ovarian it was -67.6% (active). In addition, the growth was -15.7% (active) in the experiment on OVCAR-5 ovarian; -13.3% (active) in the experiment on OVCAR-4 ovarian; -61.5% (active) with SK-OV-3 ovarian; -62.1% (active) in the experiment with IGROV1 ovarian; -71.4% (active) with OVCAR-3 ovarian; -23.3% (active) in the experiment with HS 578T breast.

Take `CN1CCC(c2c[nH]c3ccccc23)C1` (centres undefined): the growth with SK-MEL-2 melanoma is 87.5%; with EKVX NSCLC, 98.1%; in the experiment with SN12C renal it was 124%; in the experiment with UO-31 renal, 69.1%; in the experiment with TK-10 renal it was 154%; with ACHN renal, 96.2%. The growth in the experiment on HL-60(TB) leukemia is 104%; in the experiment on CCRF-CEM leukemia, 98.7%; in the experiment on MOLT-4 leukemia, 105%; in the experiment with SR leukemia, 96.6%; in the experiment with RPMI-8226 leukemia, 79.7%; in the experiment with OVCAR-8 ovarian it was 96.4%. Further, the growth was 77% in the experiment with OVCAR-5 ovarian; 107% in the experiment with OVCAR-4 ovarian; 99.4% in the experiment with SK-OV-3 ovarian; 103% with OVCAR-3 ovarian; 113% in the experiment on HS 578T breast.

As to `Fc1cccc(NCOOC2(OOCNc3cccc(F)c3)CCCCC2)c1`, the growth is 91.7% in the experiment with SK-MEL-2 melanoma; 93.8% with EKVX NSCLC; 103% with SN12C renal; 90.8% in the experiment on TK-10 renal; 95% with ACHN renal; 52.3% with CAKI-1 renal. The growth in the experiment with A498 renal is 92.4%; in the experiment on HL-60(TB) leukemia it was 88.3%; with CCRF-CEM leukemia, 84.1%; in the experiment with MOLT-4 leukemia, 97.6%; with SR leukemia it was 31.5%; with RPMI-8226 leukemia, 99.6%. Further, the growth is 96.8% in the experiment on OVCAR-8 ovarian; 96.2% in the experiment on OVCAR-5 ovarian; 98.5% in the experiment with OVCAR-4 ovarian; 103% in the experiment with SK-OV-3 ovarian; 40.1% with IGROV1 ovarian; 99.3% in the experiment with OVCAR-3 ovarian. The growth in the experiment on HS 578T breast is 104%.

On to `CC[C@H](C)[C@H](NC(=O)[C@H]1CCCCN1C)C(=O)N(C)[C@H](C[C@@H](O)c1nc(C(=O)N[C@@H](Cc2ccccc2)C[C@H](C)C(=O)O)cs1)C(C)C`, for which the growth in the experiment on SK-MEL-2 melanoma was 41.3%; in the experiment with EKVX NSCLC, 91.5%; in the experiment with SN12C renal it was 90.5%; in the experiment with UO-31 renal, 84.1%; in the experiment on TK-10 renal, 91.9%; in the experiment with ACHN renal, 106%. Further, the growth with HL-60(TB) leukemia is 8.99% (active); in the experiment with CCRF-CEM leukemia, 43.5%; in the experiment on MOLT-4 leukemia, 79%; in the experiment with SR leukemia, 29.2%; in the experiment on RPMI-8226 leukemia it was 59.8%; in the experiment on OVCAR-8 ovarian, 93.5%. Besides, the growth in the experiment with OVCAR-5 ovarian was 101%; with OVCAR-4 ovarian it was 98%; in the experiment on SK-OV-3 ovarian, 97%; with IGROV1 ovarian, 76.6%; with OVCAR-3 ovarian, 63.2%; with HS 578T breast, 75.7%.

`COC(=O)[C@@H](C)C[C@H](Cc1ccccc1)NC(=O)c1csc([C@@H](C[C@H](C(C)C)N(C)C(=O)[C@@H](NC(=O)[C@H]2CCCN2C)C2CC2)OC(C)=O)n1`: the growth in the experiment on SK-MEL-2 melanoma was 35.8%; with EKVX NSCLC it was 31.1%; in the experiment with SN12C renal, 25.2%; with UO-31 renal, 48.2%; in the experiment with ACHN renal it was 20.8%; with CAKI-1 renal, 12.7%. Moreover, the growth with A498 renal is -0.976% (active); with HL-60(TB) leukemia it was -36.8% (active); in the experiment on CCRF-CEM leukemia, 6.07% (active); in the experiment with MOLT-4 leukemia, 12.3%; with SR leukemia it was 11.2%; in the experiment on RPMI-8226 leukemia it was 13.9%. For the same compound, the growth was 33.4% in the experiment on OVCAR-8 ovarian; 46.8% in the experiment on OVCAR-5 ovarian; 51.6% with OVCAR-4 ovarian; 25.7% with SK-OV-3 ovarian; 27.1% with IGROV1 ovarian; -34.5% (active) in the experiment with OVCAR-3 ovarian. The growth in the experiment with HS 578T breast was 3.36% (active).

Regarding `COC(=O)C12CC(NC(=O)c3csc([C@@H](C[C@H](C(C)C)N(C)C(=O)[C@@H](NC(=O)[C@H]4CCCCN4C)C(C)C)OC(C)=O)n3)(C1)C2`, the growth was 28.5% in the experiment on SK-MEL-2 melanoma; 44% in the experiment with EKVX NSCLC; 24.5% with SN12C renal; 44.4% in the experiment on UO-31 renal; 56.5% in the experiment with TK-10 renal; 22.9% with ACHN renal. Moreover, the growth in the experiment on HL-60(TB) leukemia was -38.9% (active); with CCRF-CEM leukemia it was 8.23% (active); with MOLT-4 leukemia, 14.3%; with SR leukemia, 15.2%; with RPMI-8226 leukemia, 17.8%; in the experiment with OVCAR-8 ovarian, 24.8%. Further, the growth was 46.8% in the experiment on OVCAR-5 ovarian; 50.4% in the experiment with OVCAR-4 ovarian; 13.2% in the experiment on SK-OV-3 ovarian; 19.3% in the experiment with IGROV1 ovarian; -17.5% (active) in the experiment on OVCAR-3 ovarian; 35.3% in the experiment on HS 578T breast.

As for `Clc1ccc(CSC(Cn2ccnc2)c2ccc(Cl)cc2Cl)cc1` (centres undefined), the growth is 34.1% with SK-MEL-2 melanoma; 31.7% in the experiment on EKVX NSCLC; 38.5% in the experiment with SN12C renal; 4.12% (active) in the experiment with UO-31 renal; 32.3% in the experiment on TK-10 renal; 20.8% in the experiment on CAKI-1 renal. The growth with HL-60(TB) leukemia was -11.6% (active); with CCRF-CEM leukemia, 20%; in the experiment on MOLT-4 leukemia, 1.87% (active); with SR leukemia, 2.95% (active); in the experiment on RPMI-8226 leukemia it was 29.8%; in the experiment with OVCAR-4 ovarian, 25.9%. The growth was 71.9% in the experiment on SK-OV-3 ovarian, 29.1% with IGROV1 ovarian, 38.8% with OVCAR-3 ovarian and 63.5% with HS 578T breast.
